Assay [1] can be described thus: qHTS to identify inhibitors of the type 1 interferon - major histocompatibility complex class I in skeletal muscle: primary screen against the NCATS Mechanism Interrogation Plate v5.0 (MIPE) Libary (AID 1347411). Also: nearly all actives have a fitted effect of over 65% in size. Also: potency is read from the fitted curve at half-maximal effect.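 As to activity change, negative = inhibition: plate controls were vehicle for no effect and reference inhibitor for full effect.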 In short, it runs like this: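 Immortalized human myoblasts (C25cl48) with HiBit knocked into endogenous HLA-B*08:01 were stimulated with 4 ng/ml IFN-beta and given compounds in 11-point 1:3 titration from 46 uM. After 24 h at 37 C, lytic HiBiT luminescence was read.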
On the technique in general: In qHTS, concentration-response curves come from the screen itself.

Assay [2] addresses Calcium and integrin-binding protein 1 (Homo sapiens) (UniProt Q99828). The assay can be described thus: Primary qHTS for Identification of Calcium Integrin Binding Protein 1 (CIB1) Competitor (AID 1508620).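 Also: GST tagged CIB1 binding a fluorescein labelled alphaIIb integrin peptide tracer; top concentration of the series differs between compounds; % is scaled to controls: 0 for no effect and ±100 for the full control effect.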 The method, boiled down:
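Fluorescence polarization competition: GST-tagged CIB1 (1 uM final) preincubated with compound 15 min at room temperature, then FITC-labelled alphaIIb peptide (100 nM final) added. After 15 min at room temperature, polarization read at Ex 480/Em 540.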

Assay [3] is described as follows: Primary qHTS for small molecule stabilizers of the endoplasmic reticulum resident proteome: Secreted ER Calcium Modulated Protein (SERCaMP) assay (AID 1508630). Also: % is scaled to controls: 0 for no effect and ±100 for the full control effect. The method, boiled down:
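GLuc-SERCaMP-expressing SH-SY5Y cells, pretreated 16 h with compound, are challenged with thapsigargin to empty ER calcium stores; after 4 h, coelenterazine is added directly to the medium and luminescence is imaged.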

For assay [4], the target named is Cytochrome P450 2C9 (Homo sapiens) (UniProt P11712). As to the kind of experiment: Cytochrome P450 family 2 subfamily C member 9 (CYP2C9) small molecule antagonists: luciferase biochemical (cell-free) qHTS assay (AID 1645842; active = well fitted curve in the direction sought with a large enough effect in the repeat runs; an effect the other way counts as inactive or inconclusive; also: nearly all actives have a fitted effect of over 55% in size; also: potency is read from the fitted curve at half-maximal effect; as to activity change, negative = inhibition: % is scaled to controls: 0 for no effect and ±100 for the full control effect). The method, boiled down: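 Luminescence, after 20 min with luciferin detection reagent, reflected CYP2C9 turnover during a 1 h NADPH-driven reaction at 37C. Enzyme-substrate mix contained 0.4% bovine serum albumin and was preincubated with compound 10 min at room temperature.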
Sequence of Cytochrome P450 2C9 (Homo sapiens) (P11712 whole entry, looked up): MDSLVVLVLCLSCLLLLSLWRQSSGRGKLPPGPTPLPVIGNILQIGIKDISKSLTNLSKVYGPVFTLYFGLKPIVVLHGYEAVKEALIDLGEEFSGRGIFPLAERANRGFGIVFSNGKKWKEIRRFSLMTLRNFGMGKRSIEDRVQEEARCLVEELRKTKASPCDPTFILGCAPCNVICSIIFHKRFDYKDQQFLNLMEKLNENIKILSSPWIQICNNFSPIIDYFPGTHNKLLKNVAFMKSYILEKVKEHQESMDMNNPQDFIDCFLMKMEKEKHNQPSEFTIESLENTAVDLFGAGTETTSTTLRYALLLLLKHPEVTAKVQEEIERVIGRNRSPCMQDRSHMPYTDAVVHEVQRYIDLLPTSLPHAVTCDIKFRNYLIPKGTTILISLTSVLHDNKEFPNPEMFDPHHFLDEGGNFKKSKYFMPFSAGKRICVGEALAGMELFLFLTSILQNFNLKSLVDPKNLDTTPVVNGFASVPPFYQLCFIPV

Assay [5] is described as follows: Primary qHTS for inhibitors of nuclear receptor binding SET domain protein 2 (NSD2) in an isogenic RCH-ACV NSD2 p.E1099K mutant (9B) (AID 1645876). Also: nearly all actives have a fitted effect of over 70% in size. Also: potency is read from the fitted curve at half-maximal effect.
Assay [6] can be described thus: Primary qHTS for inhibitors of nuclear receptor binding SET domain protein 2 (NSD2) in an RCH-ACV wild type WT cells (2C) (AID 1645877). Also: nearly all actives have a fitted effect of over 70% in size. Also: potency is read from the fitted curve at half-maximal effect.
Assay [7] deals with Catechol O-methyltransferase (Homo sapiens) (UniProt P21964). As to the kind of experiment: Confirmatory Screen for Target Class Profiling of Small Molecule Inhibitors of Methyltransferases (AID 1745852). As to activity change, negative = inhibition: % is scaled to controls: 0 for no effect and ±100 for the full control effect. To be noted: MTase-Glo luminescence, SAH detection, recombinant enzyme; measured here: COMT max response; stronger effect = lower value.
Sequence of Catechol O-methyltransferase (Homo sapiens) (P21964 whole entry, looked up): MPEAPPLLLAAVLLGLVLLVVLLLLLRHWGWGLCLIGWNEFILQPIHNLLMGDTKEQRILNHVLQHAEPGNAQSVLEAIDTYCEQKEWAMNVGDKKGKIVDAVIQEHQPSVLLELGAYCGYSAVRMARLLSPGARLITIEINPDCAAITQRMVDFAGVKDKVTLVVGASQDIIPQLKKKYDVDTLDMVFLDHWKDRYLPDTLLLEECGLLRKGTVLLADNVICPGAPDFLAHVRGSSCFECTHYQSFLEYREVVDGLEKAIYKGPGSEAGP
Assay [8] has as its target Guanidinoacetate N-methyltransferase (Homo sapiens) (UniProt Q14353). The description is as above. To be noted: activity change, negative = inhibition: at 57.3 µM (top of the series).
The target in assay [9] is Nicotinamide N-methyltransferase (Homo sapiens) (UniProt P40261). The assay is described as above. To be noted: MTase-Glo luminescence, SAH detection, recombinant enzyme; measured here: NNMT max response; stronger effect = lower value.
Sequence of Nicotinamide N-methyltransferase (Homo sapiens) (P40261 whole entry, looked up): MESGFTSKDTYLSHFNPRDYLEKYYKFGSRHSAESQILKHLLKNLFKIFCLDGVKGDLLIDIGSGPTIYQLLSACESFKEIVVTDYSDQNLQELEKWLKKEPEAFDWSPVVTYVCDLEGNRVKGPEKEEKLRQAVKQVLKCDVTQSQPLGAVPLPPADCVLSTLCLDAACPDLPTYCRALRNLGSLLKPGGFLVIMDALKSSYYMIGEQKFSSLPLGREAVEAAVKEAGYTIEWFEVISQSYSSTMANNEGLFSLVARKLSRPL

The values below come from PubChem BioAssay (NCATS).

“And” between values parts separate entries of the source, which are not always exact repeats. Equal entries are not always repeated. Results filed as inconclusive are left out. The source made the active and inactive calls. Unless noted, calls follow the shape of the dose curve; as a rule, active = well fitted curve in the direction sought with a large enough effect; inconclusive = small, poorly fitted or top-dose-only effect, or another doubt; inactive = no such curve, though single readings can be large; an effect the other way counts as inactive or inconclusive.

Sequence of Calcium and integrin-binding protein 1 (Homo sapiens) (Q99828 whole entry, looked up): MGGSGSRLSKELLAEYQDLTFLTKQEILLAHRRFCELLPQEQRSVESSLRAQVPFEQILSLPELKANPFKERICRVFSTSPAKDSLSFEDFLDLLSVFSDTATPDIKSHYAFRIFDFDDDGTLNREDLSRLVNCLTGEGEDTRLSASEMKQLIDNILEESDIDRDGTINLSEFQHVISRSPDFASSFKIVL

For `COc1ccc(S(=O)(=O)Nc2cccnc2Nc2ccc(O)cc2)cc1`, the Potency result in [1] and in [2] was “inactive” in each case. Also, the outcome in assay [3] was “inactive”. Besides, the results for the Potency in assay [4], in assay [5] and in assay [6] were 8.49 µM (active), 9.34 µM (active) and 9.34 µM (active), respectively.

Turning to `CCCCCCCCCCCCc1ccc(S(=O)(=O)Nc2nncs2)cc1`, the Potency entry in assay [1], in assay [2] and in assay [5] was “inactive” each time. The outcome in assay [3] was “inactive”.

For the compound `C[N+](C)([O-])CCNc1ccc(NCC[N+](C)(C)[O-])c2c1C(=O)c1c(O)ccc(O)c1C2=O`, the Potency result in [1] and in assay [2] was “inactive” each time. Further, the outcome in assay [3] is “inactive”. Besides, the Potency is 0.0525 µM (active) in assay [5] and 0.0372 µM (active) in [6].

`CCOC(=O)[C@@H](N)Cc1ccc(-c2cc(O[C@H](c3ccc(Cl)cc3-n3ccc(C)n3)C(F)(F)F)nc(N)n2)cc1`: the Potency in assay [1] is 9.3 µM (active); in assay [4], 6.01 µM (active); in assay [6] it was 23.5 µM (active). The Potency result in [2] was “inactive”. For the same compound, the outcome in assay [3] was “inactive”. The activity in assay [7] is -0.461%; in assay [9], -31.8%. The activity change, negative = inhibition in [8] was determined as 0%.

As for `O=C(CN1C(=O)C2(CCCC2)NC[C@H]1c1cc(F)cc(F)c1)Nc1ccc2c(c1)C[C@@]1(C2)C(=O)Nc2ncccc21`, the Potency result in assay [1], in assay [2], in assay [5] and in assay [6] was “inactive” in each case. In addition, the outcome in assay [3] was “inactive”.

Turning to `CC(C)C[C@H](NC(=O)CNC(=O)c1cc(Cl)ccc1Cl)B1OC(=O)CC(CC(=O)O)(C(=O)O)O1` (stereo partly specified), the Potency in [1] was 0.294 µM (active); in assay [5], 0.186 µM (active); in assay [6] it was 0.118 µM (active). Also, the Potency result in [2] and in assay [4] was “inactive” each time. Moreover, in assay [3], the outcome is “inactive”.

Take `Oc1ccc(-c2ccc(-c3cc(Nc4cccc(CNC5CC5)c4)n[nH]3)cc2)c(O)c1`: the Potency in [1] was 5.87 µM (active); in assay [5], 1.48 µM (active); in assay [6], 1.86 µM (active). Also, the Potency result in [2] is “inactive”. Also, the outcome in [3] was “inactive”.

For the compound `CCCNS(=O)(=O)Nc1ncnc(OCCOc2ncc(Br)cn2)c1-c1ccc(Br)cc1`, the Potency entry in assay [1] and in assay [2] was “inactive” in each case. Besides, in assay [3], the outcome was “inactive”. Also, the Potency was 18.6 µM (active) in assay [5] and 16.6 µM (active) in assay [6].

Regarding `CC[C@@]1([C@@H]2O[C@@H]([C@H]3O[C@@](O)(CO)[C@H](C)C[C@H]3C)C[C@H]2C)CC[C@H]([C@]2(C)CC[C@]3(C[C@H](O)[C@@H](C)[C@@H]([C@@H](C)[C@@H](OC)[C@H](C)C(=O)O)O3)O2)O1`, the Potency entry in assay [1] and in assay [2] was “inactive” throughout. Moreover, the outcome in assay [3] was “inactive”. For the same compound, the Potency in assay [5] was 0.162 µM (active); in assay [6], 0.102 µM (active).

In the case of `CC(C)C[C@H](NC(=O)[C@@H](NC(=O)c1cccc(-c2ccccc2)n1)[C@@H](C)O)B(O)O`, the Potency in assay [1] was 0.0641 µM (active); in [5], 29 nM (active) and 32.3 nM (active); in assay [6], 18.3 nM (active) and 22.9 nM (active). In addition, the Potency entry in [2] was “inactive”. Also, in [3], the outcome was “inactive”.

In the case of `C[C@H](CCC(=O)O)[C@H]1CCC2C3C[C@H](O)[C@@H]4C[C@H](O)CC[C@]4(C)C3CC[C@@]21C` (stereo partly specified), the Potency result in assay [1], in assay [2], in assay [5] and in [6] was “inactive” in each case. In [3], the outcome was “inactive”.

Consider `O=C(O)c1ccc(Nc2ncc3c(n2)-c2ccc(Cl)cc2C(c2c(F)cccc2F)=NC3)cc1`, for which the Potency result in [1] and in assay [2] was “inactive” each time. In addition, the outcome in assay [3] was “inactive”. Besides, the Potency in [4] is 21.3 µM (active); in [5], 258 nM (active) and 742 nM (active); in [6], 325 nM (active) and 372 nM (active).

For the compound `c1coc(CNc2ncnc3nc[nH]c23)c1`, the Potency result in [1], in assay [2], in assay [5] and in [6] was “inactive” in each case. Further, the outcome in [3] is “inactive”.

For the compound `O=C(Nc1nnc(-c2ccco2)o1)c1cc(-c2ccccc2)nc2ccccc12`, the Potency result in assay [1] and in [2] was “inactive” in each case. Also, in assay [3], the outcome is “inactive”. Also, the Potency in assay [5] is 18.6 µM (active); in assay [6] it was 13.2 µM (active).

Take `Nc1nc(=O)n([C@H]2C[C@H](O)[C@@H](CO)O2)cc1F`: the Potency result in assay [1] and in [2] was “inactive” throughout. The outcome in assay [3] was “inactive”. The figures for the Potency in assay [5] and in [6] were 0.0118 µM (active) and 0.0148 µM (active), respectively.

As for `CC(C)NC[C@@H](C(=O)N1CCN(c2ncnc3c2[C@H](C)C[C@H]3O)CC1)c1ccc(Cl)cc1`, the Potency entry in [1] and in assay [2] was “inactive” throughout. Further, the outcome in assay [3] was “inactive”. In addition, the Potency was 1.66 µM (active) in assay [5] and 2.63 µM (active) in [6].

With `C[C@@H]1C(=O)O[C@H]2CC34[C@H]5C[C@@H](C(C)(C)C)C36[C@H](OC(=O)[C@@H]6O)O[C@@]4(C(=O)O5)[C@]21O` (stereo partly specified), the Potency result in [1], in assay [2], in assay [5] and in assay [6] was “inactive” in each case. Moreover, in assay [3], the outcome is “inactive”.

As to `COc1ccc2c(c1OC)C(=O)OC2[C@H]1c2c(cc3c(c2OC)OCO3)CCN1C` (stereo partly specified), the Potency result in [1] and in assay [2] was “inactive” throughout. Further, in assay [3], the outcome is “inactive”. In addition, the Potency in [5] was 20.9 µM (active); in [6] it was 23.5 µM (active).

Consider `CC(Oc1ccc(O)cc1)(P(=O)(O)O)P(=O)(O)O`, for which the Potency entry in assay [1], in [2], in assay [5] and in assay [6] was “inactive” throughout. Further, the outcome in [3] was “inactive”.

With `FC(F)(F)c1ccc(Nc2nc3ccc(Oc4ccnc(-c5ncc(C(F)(F)F)[nH]5)c4)cc3[nH]2)cc1`, the Potency result in assay [1] and in assay [2] was “inactive” each time. In addition, in [3], the outcome is “inactive”. The results for the Potency in [4], in assay [5] and in assay [6] were 23.9 µM (active), 14.8 µM (active) and 23.5 µM (active), respectively.

On to `Cc1cncc2cccc(S(=O)(=O)N3CCCN(C(=O)CN)C[C@@H]3C)c12`, for which the Potency entry in assay [1] and in assay [2] was “inactive” throughout. The outcome in [3] is “inactive”. Besides, the Potency in [4] was 19 µM (active); in [6], 1.45 µM (active).

Consider `CC(C(C)N1CC(=O)NC(=O)C1)N1CC(=O)NC(=O)C1` (stereo unspecified), for which the Potency entry in [1] and in [2] was “inactive” throughout. The outcome in [3] was “inactive”. Also, the Potency is 5.25 µM (active) in [5] and 3.32 µM (active) in assay [6].
